From paper PMC12136788 come the findings set out here.

T1: UNK ZnF1-3 (human, UniProt Q9C0B0 31-174)
T1 sequence: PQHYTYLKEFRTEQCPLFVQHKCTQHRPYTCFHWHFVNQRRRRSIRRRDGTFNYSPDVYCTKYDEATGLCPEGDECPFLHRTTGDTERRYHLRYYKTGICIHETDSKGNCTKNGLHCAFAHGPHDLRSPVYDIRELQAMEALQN

B1: 112904347_112904467_7746_CDS_ENSMUSG00000036862_ENSMUST00000078482|mouse|control|control (ssRNA)
RNA: GGGAGUUCUACAGUCCGACGAUCUGUGGCCUCCAGGGUGAGCAGGGUGGAACCAGGGGGCAAAUCUUCAGACACAGCAACACGGUAGUGUGGCAAUGUGAAGCUUGGGGCAUGGUCAUUCUGGUCCUUCAGCUGCACAUGCACCAACAGAGGAUUGAGCAUCA
B2: chrX:40988281:40988282:+_ENSG00000124486_ENST00000378308|hu_mus|FALSE|FALSE (ssRNA)
RNA: GGGAGUUCUACAGUCCGACGAUCUUCAAUCUGUGGAGGAGCAUCACCUUGACCUUGCUCAUCAGGAGGAGUUGCAGGGGAAUUUUCAUUGGACGAAUCAGGCGAUGAAGUCUGAUUCUGUUGGAGGGGGGGCUGAGACUGUCCCAACAGAGGAUUGAGCAUCA
B3: chr6:17872010:17872011:+_ENSMUSG00000029534_ENSMUST00000127322|mus_mus|motif|central (ssRNA)
RNA: GGGAGUUCUACAGUCCGACGAUCUCACUGUCUCCUCUCUUCAGGAUGUGUUCUGGUGGGAGGAUUAAGCUUUUCAUUUCGGGUAGAUAUUUUGGCACGUGUGGAUUAAAUUCCACAGCUCUGUGGAUGGCUUCUACUGCAUUCCAACAGAGGAUUGAGCAUCA
B4: chr9:37441256:37441257:-_ENSG00000168795_ENST00000307750|hu_hu|FALSE|FALSE (ssRNA)
RNA: GGGAGUUCUACAGUCCGACGAUCAGGCCCAGCCUCUGGACUCAACAAAUAGGGGGCCUCACUCUCCAGCCUGCAGUCACUAGUGGUGUUUGGAAUAUUAUCAUCAUUGUUCUGAUUUGCAGUAAAGUUAUUUCCUCUGCUCUUCAACAGAGGAUUGAGCAUCA
B5: 80013064_80013876_841_CDS_ENSG00000169727_ENST00000578552|human|control|control (ssRNA)
RNA: GGGAGUUCUACAGUCCGACGAUCCUCAGGGAAGUCACAGUGAUCAAAGGAAGCCAGCAGGAGGCACUUGGCAGCCUGCUUGUACUUCCUGGCGGCCAGCUCUGCCAAGCCUGCGGCACACUUGAGCUUGGUGAGGAUGGCCUGCAACAGAGGAUUGAGCAUCA
B6: chrX:40988281:40988282:+_ENSG00000124486_ENST00000378308|hu_hu|FALSE|FALSE (ssRNA)
RNA: B2 RNA with U29G, A36U, A39G, A63U, A66G, A75C, C93A
B7: 5790880_5791000_6181_CDS_ENSG00000108021_ENST00000328090|human|control|control (ssRNA)
RNA: GGGAGUUCUACAGUCCGACGAUCGAAGUUCAACGACGACUCAUAGCCAUCUGUGGGAACAUCUUUUUUCCUGGUGUAACUACCUCUUAAAGUAUAAGAAUCCUCCAAAUCCAGUCUGGGAUUUCUACAAUCACCAAGCAGGUCCAACAGAGGAUUGAGCAUCA
B8: chr12:133780691:133780692:+_ENSG00000090612_ENST00000541009|hu_hu|motif|central (ssRNA)
RNA: GGGAGUUCUACAGUCCGACGAUCUCAUAUGGUUUUUCACCUGAAUGAGUUCUCAUGUGUAUAAUUAGGUAUGACUUGCUGCGGAAAGCUUUCCCACAUUCACUGCACCCAUAAGGCUUUUCCCCUGCAUGAGUUCGCUGAUGUCAACAGAGGAUUGAGCAUCA
B9: 5036412_5036532_457_CDS_ENSMUSG00000022536_ENSMUST00000115844|mouse|control|control (ssRNA)
RNA: GGGAGUUCUACAGUCCGACGAUCGCCUGAAGUCACCCUCUUCUUUCCUUCUCCCAUGUUCUUCUUCACCUUCCCUUCAGACAGGCUAAGCUUGCGUUUCUCAUCACCUGAGUUUGGCCUACUUCUCUCCUCACUGGAAUUACGCAACAGAGGAUUGAGCAUCA
B10: chr5:37680062:37680063:+_ENSMUSG00000029121_ENSMUST00000031004|mus_hu|mus_mus_mus_hu_False|58_98 (ssRNA)
RNA: GGGAGUUCUACAGUCCGACGAUCUUUGGGUGUAGCUGGCACCUCGUACACAGGACCGUCAUACAUGCCCCUGGAAACACUAUGCAAUCCAAAAACCUUAUUCCUGAUUUUGACGCGCUGGUACAGGUGCUCCGGGAACGCCUUCAACAGAGGAUUGAGCAUCA
B11: chr7:97619395:97619396:-_ENSMUSG00000030614_ENSMUST00000032843|mus_mus|motif|central (ssRNA)
RNA: GGGAGUUCUACAGUCCGACGAUCCAGGGAUGCAUAGGUCUUCAAAGCUUCAUAUUUAACCUUGAAACUGUUUCGGAAAACGGAGUUUGCCAUUAUGCCAGACAAACUACUACUUGUUCCAAAGACCAAAGUUCCAUGUAUAUUCAACAGAGGAUUGAGCAUCA
B12: chr6:86474593:86474594:-_ENSMUSG00000051695_ENSMUST00000053015|mus_hu|FALSE|FALSE (ssRNA)
RNA: GGGAGUUCUACAGUCCGACGAUCACAUUUCUUAUCGACAAACAGAAAUAAAAUUCAUGAGCCAAAAAACCCAAAACAAAACUAAAAACAGGGAAAAGCUUAUAAAACUAAAUAUGGAUCCCAGCAUUAACAGCUGAACAGAGACAACAGAGGAUUGAGCAUCA
B13: 90301638_90312025_2792_CDS_ENSG00000196730_ENST00000408954|human|control|control (ssRNA)
RNA: GGGAGUUCUACAGUCCGACGAUCGACAACAACAUGGAUUGACGUGGGAUCAUUUGCAGCAAAAUAGUCAUAACAGCAGAAAUACACAGGAUUUCCAGAGAACUCCCACACGCUGAAAUCGCCAACUCCAUUCAAAUAAGCGUUCAACAGAGGAUUGAGCAUCA
B14: chr6:86474593:86474594:-_ENSMUSG00000051695_ENSMUST00000053015|mus_hu|motif|central (ssRNA)
RNA: B12 RNA with U82G, A83G
B15: chr2:27118074:27118075:-_ENSMUSG00000009621_ENSMUST00000056176|mus_hu|FALSE|FALSE (ssRNA)
RNA: GGGAGUUCUACAGUCCGACGAUCAUUCACAGAUAUAUAACGGGAGAUUUGGAUGAAAUAAUUACAAACUUUUUUCCCCUUAAAAAACAAACAAGCCAAACAAAACACAAACAAAACAAAAACCCCAAAACCAAAACACAAGACCAACAGAGGAUUGAGCAUCA
B16: chr2:131139019:131139020:-_ENSMUSG00000048911_ENSMUST00000059372|mus_mus|FALSE|FALSE (ssRNA)
RNA: GGGAGUUCUACAGUCCGACGAUCGAUAUAGAUGUUGAGAGGCAGAUUCUGGAAUCCAAUAUUAGGCAUCCUGAAGUUAUAAUGUGGGAAAUCUGAGCUCAUGGAUGAACCGGGCGACGGGCAGCGGGCGUGCGGGCGGCGGCGCAACAGAGGAUUGAGCAUCA
B17: chr11:77336104:77336105:-_ENSG00000074201_ENST00000525064|hu_mus|hu_hu_hu_mus_False|98_108 (ssRNA)
RNA: GGGAGUUCUACAGUCCGACGAUCCUCGCACAUUGCAGUGAACAUUGCCUCCAAUGCUGACUUAUCACUGGGCACAAAUCGAAAUUCAGAAAUGGGUUCAACAUCAUCAUUGUCUUCCUCAUCUUCAUCAGAGAGAGGUUCUUUCAACAGAGGAUUGAGCAUCA
B18: 49074419_49074539_462_3pUTR_ENSMUSG00000020346_ENSMUST00000109194|mouse|control|control (ssRNA)
RNA: GGGAGUUCUACAGUCCGACGAUCCACAGGCAAUGACCAGGAUGGGGAUCUGCACUGGUGAGGGGGUCACAGGCACACGGGGCCAGGCUGGAGGGGCCACAGUGGGAACUCUCCACCUCUGCCUCCACAAAGCAUAAUGCUCCUCAACAGAGGAUUGAGCAUCA
B19: chr8:92086081:92086082:+_ENSG00000155100_ENST00000285420|hu_mus|motif|central (ssRNA)
RNA: GGGAGUUCUACAGUCCGACGAUCAAUCCGAGGUGGUUGAUUCUCAAGUACCAAGUUUGAAAUGUUAACAGCAACAGAAUCGGUCUUACUGUCCUUGAAAGUCAAUUGCUUCAAUUGCUCCAGUUCUUCCCUGUGUUUUUGCUCCAACAGAGGAUUGAGCAUCA
B20: chr3:10015032:10015033:+_ENSMUSG00000027533_ENSMUST00000029046|mus_mus|mus_mus_mus_hu_True|38_48 (ssRNA)
RNA: GGGAGUUCUACAGUCCGACGAUCGUUUUUACCAUCACAAGUGAUGAUACAAUCUGGCUUGGCCAUUGCGCCCAUUUUUCGCAAAGCCAGUCCUACUCCUAGCUCUUUCAUGUAUUCAUCAAAGCCUUUGCUGUCCACCAGGCGCAACAGAGGAUUGAGCAUCA
B21: chr2:48026839:48026840:+_ENSG00000116062_ENST00000540021|hu_hu|hu_hu_hu_mus_False|18_48 (ssRNA)
RNA: GGGAGUUCUACAGUCCGACGAUCAUAGUGAGCCACUAGCGUCCUAAAUCUGGAACAGUGGCGGUCAUCCGAAAACUGGCCGAUGAAAAACUUUCCCAGUGAAGUGUCCACAAAGCACACACCAUAUACACGAGUGUGACCAGACAACAGAGGAUUGAGCAUCA
B22: chr11:46405157:46405158:+_ENSG00000110492_ENST00000395566|hu_hu|hu_hu_hu_mus_False|18_28 (ssRNA)
RNA: GGGAGUUCUACAGUCCGACGAUCCCCUCCCCACUUUGGGCACUUGGUGUGGGCGUGAGAGGACAGGCGUGAUUGACAGAGCUGACAGGAAGACAAAAGGCACUGGUGGGUCACAUCUCGGGCCUGGGGGAGAGGAGGGCUCCGCAACAGAGGAUUGAGCAUCA
B23: chr11:46405157:46405158:+_ENSG00000110492_ENST00000395566|hu_hu|hu_hu_hu_mus_False|1_18 (ssRNA)
RNA: B22 RNA with C111U, C113U, G138C, C139G, C141G, C142G
B24: chr11:46405157:46405158:+_ENSG00000110492_ENST00000395566|hu_hu|hu_hu_hu_mus_False|58_108 (ssRNA)
RNA: GGGAGUUCUACAGUCCGACGAUCCCCUUAGGGGUGGGGGCACUUGGUGUGGGCGUGAGAGGACAGGCGUGAUUGACAAAGCUAACGGGAAGACAAAAGGCACUGGUGGGUUAUAUCUUGGGCCUGUGGGAGAGGAGGGCUCCGCAACAGAGGAUUGAGCAUCA
B25: chr11:46405157:46405158:+_ENSG00000110492_ENST00000395566|hu_hu|hu_hu_hu_mus_False|8_108 (ssRNA)
RNA: B24 RNA with A78G, A83G, G86A, G128A, A132G, G134A, A135G
B26: chr11:46405157:46405158:+_ENSG00000110492_ENST00000395566|hu_hu|hu_hu_hu_mus_False|18_108 (ssRNA)
RNA: B24 RNA with A78G, A83G, G86A, U118C, U126G
B27: chr11:46405157:46405158:+_ENSG00000110492_ENST00000395566|hu_hu|hu_hu_hu_mus_False|98_108 (ssRNA)
RNA: B24 RNA with G39C, C40U, A41G, C42G, U43G, U44G, G45A, A78G, A83G, G86A

Positions count from the first letter of the chain named. The full ranking holds about 24,000 sequences; the median of “enrichment r” is about 0.99, and the highest 2% start at about 3.7. For the sample, the highest values were picked, then their nearest neighbours and some sequences at random.

This assay has as its target T1, UNK ZnF1-3. Description: nsRBNS (natural sequence RNA bind-n-seq); RBNS binding buffer (assumed for nsRBNS): 25 mM Tris pH 7.5, 150 mM KCl, 3 mM MgCl2, 0.01% Triton X-100, 500 ug/ml BSA, 20 U/ml SUPERase-In, 4 C; UNK is unkempt and MSI1 is Musashi-1; names of the RNAs are library labels; protein concentration not given here; high values mean tight binding.
For the molecule B1, the binding signal was 1.43 enrichment R.
For B2 the value was 1.31 enrichment R; for B3, 0.937 enrichment R; for B4, 0.924 enrichment R.
As for B5, the binding signal was determined as 0.285 enrichment R.
The result for B6 reads 1.24 enrichment R; that for B7, 1.18 enrichment R; that for B8, 0.705 enrichment R.
For B9 the value was 0.512 enrichment R.
For B10 the value was 0.673 enrichment R; for B11, 0.591 enrichment R; for B12, 5.48 enrichment R.
In turn, B13 showed a binding signal of 2.03 enrichment R.
As for B14, the binding signal came to 4.53 enrichment R.
For B15 the value was 3.28 enrichment R; for B16, 0.719 enrichment R.
For B17 the value was 0.914 enrichment R; for B18, 0.862 enrichment R.
Molecule B19 registered a binding signal of 1.01 enrichment R.
On to B20, for which the binding signal worked out at 0.575 enrichment R.
Take B21: the binding signal was determined as 1.2 enrichment R.
For B22 the value was 3.48 enrichment R; for B23, 3.4 enrichment R; for B24, 3.45 enrichment R.
The result for B25 reads 4.04 enrichment R; that for B26, 4.17 enrichment R.
The result for B27 reads 3.34 enrichment R.
